The full list was thinned out, with hits kept by preference.
FBPA Giardia inh: blocks Giardia fructose-bisphosphate aldolase activity; A8B2U2; purified Giardia FBPA; Potency, µM (top dose mostly 59.6 µM), hits mostly inhibitors; 290,000 compounds, 0.71% hits; AID 2451; further: nearly all actives have a fitted effect of over 55% in size
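40 nM FBPA preincubated 10 min at RT with compound (up to 57.5 uM final), then substrate plus GAPDH/TPI/NAD/arsenate coupling and diaphorase/resazurin added. Fluorescence read after 20 min at RT, 525/598 nm.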
Cycloheximide cs: counter-screen for Shiga toxin inhibitors: cycloheximide protein synthesis inhibition | cell reporter, cycloheximide protein synthesis inhibition counterscreen | max response, % | 300,000 compounds, 12% hits; in the data active means max response mostly above about 13%, no sharp cut-off; inactive means mostly below about 14%; further: read at 38.3 µM for the half of the compounds with a filed dose
LmPK inhibitor: LmPK (Leishmania mexicana) enzyme inhibition; purified LmPK, Kinase-Glo ATP luminescence, 1 h; Potency, µM (highest dose often 57.5 µM), most hits filed as inhibitors; 290,000 compounds, 0.37% hits
Target sequence (Q27686 whole entry, looked up): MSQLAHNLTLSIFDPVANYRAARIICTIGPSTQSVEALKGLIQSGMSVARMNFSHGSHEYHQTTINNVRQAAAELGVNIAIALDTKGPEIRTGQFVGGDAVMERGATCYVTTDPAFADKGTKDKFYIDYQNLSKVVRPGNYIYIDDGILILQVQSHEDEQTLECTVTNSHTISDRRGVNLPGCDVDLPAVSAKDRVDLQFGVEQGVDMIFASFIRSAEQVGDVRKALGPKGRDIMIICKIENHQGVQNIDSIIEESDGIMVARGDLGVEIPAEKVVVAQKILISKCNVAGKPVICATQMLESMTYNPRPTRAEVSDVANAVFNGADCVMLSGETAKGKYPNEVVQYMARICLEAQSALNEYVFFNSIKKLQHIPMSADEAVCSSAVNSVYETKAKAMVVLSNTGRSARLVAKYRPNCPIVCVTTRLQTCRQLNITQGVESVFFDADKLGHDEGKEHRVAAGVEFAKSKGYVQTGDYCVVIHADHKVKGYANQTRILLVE
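0.1 nM LmPK, 0.5 mM PEP, 0.1 mM ADP; 50 mM imidazole pH 7.2, 7 mM MgCl2, 50 mM KCl; 1 h RT. Kinase-Glo luminescence readout, normalized to no-enzyme (full inhibition) and uninhibited wells.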
TbPYK inhibitor: inhibitors of Trypanosoma brucei pyruvate kinase; TbPYK enzyme, Kinase-Glo Plus ATP luminescence, 45 min; Potency, µM (doses to about 76.8 µM), most hits filed as inhibitors; 410,000 compounds, 0.12% hits; further: nearly all actives have a fitted effect of over 50% in size
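Readout: single end-point luminescence (Kinase-Glo Plus, 10 min). Reaction conditions were TbPYK/substrate plus 130 uM ADP, 45 min at RT, pH 7.2 TEA buffer. No-enzyme wells served as controls, and data were normalized before concentration-response fitting.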
RE007 growth inh: less growth of the S. pombe RE007 Vpr strain. Potency, µM (series often up to 92.2 µM), most hits filed as inhibitors. S. pombe RE007 Vpr strain, BacTiter-Glo ATP luminescence, 24 h. 360,000 compounds, 0.21% hits; active means well fitted falling curve with a large enough effect; further: nearly all actives have a fitted effect of over 50% in size
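Fission yeast strain RE007, carrying one chromosomally integrated HIV-1 vpr copy, was seeded at OD 0.01 in PMG+AL medium with 23 nL pinned compound. After 24 h at 30 °C and 99% humidity, viability was read by BacTiter-Glo luminescence.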
Shiga inhibitor: Shiga toxin inhibition | inhibition, % at 38.7 µM | Vero cells, Shiga toxin protein synthesis inhibition reporter | 290,000 compounds, 9.2% hits; in the data active means inhibition mostly above about 28%, no sharp cut-off; inactive means mostly below about 43%
Of the large screens only hits and unclear results are named; the others gave an inactive call. Unless noted, the call rests on the fitted dose curve; in most records, active means well fitted curve in the direction sought with a large enough effect; inconclusive means small, poorly fitted or top-dose-only effect, or another doubt; inactive means no such curve, though single readings can be large; an effect the other way counts as inactive or inconclusive.

CN(C)C(=O)Oc1ccc(Br)cc1C(=O)Nc1ccc(F)c(Cl)c1	none
O=C1c2ccccc2C(=O)N1Cc1ccc2c(c1)OCO2	none
O=C(/C=C/c1ccco1)Nc1cccc2cccnc12	Cycloheximide cs 60.9, Shiga inhibitor 118.9
CC(C)c1ccc(/C=N/N2CCN(c3ccccn3)CC2)cc1	Cycloheximide cs 21, Shiga inhibitor 43
CCCCC(=O)Nc1cccc(-c2nc3ncccc3o2)c1C	Cycloheximide cs 15
Cc1ccc(C(=O)N/N=C/c2ccc3c(c2)OCO3)o1	Cycloheximide cs 63, LmPK inhibitor inconclusive, Shiga inhibitor 60
CCN1C(=O)[C@@H]2Cc3c([nH]c4ccccc34)C(c3ccc(OC)cc3)N2C1=S (some centres not stated)	Cycloheximide cs 21, Shiga inhibitor 32
Cc1ccc(OCCCOc2cccc3cccnc23)cc1C	Cycloheximide cs 17, RE007 growth inh inconclusive
Cc1ccc(NC(=O)COC(=O)c2ccccc2-c2nc3ccccc3s2)c(C)c1	none
CC1(C)COC(c2cc3c(cc2Br)OCO3)OC1	none (no result: FBPA Giardia inh, Cycloheximide cs, LmPK inhibitor, Shiga inhibitor)
COc1ccc(C(=S)Nc2ccc(N(C)C)cc2)cc1	Cycloheximide cs 37, Shiga inhibitor 78
Cc1nc(NC(=O)C2CC2)sc1C(=O)Nc1ccccc1	none
CCc1ccc(N/C(SCc2ccccc2C)=C(/C#N)C(=O)NCc2ccco2)cc1	Cycloheximide cs 15
CCOC(=O)c1c(C)[nH]c(C(=O)COC(=O)CCSc2ccccc2)c1C	Cycloheximide cs 46, Shiga inhibitor 60
CC(=O)Nc1ccc(/C(C)=N/NS(=O)(=O)c2ccccc2)cc1	Cycloheximide cs 23
COc1cccc(C2c3[nH]c4ccccc4c3C[C@H]3C(=O)N(CCCOC(C)C)CC(=O)N23)c1 (some centres not stated)	none
O=C(Nc1ccncc1)Nc1cccc(C(F)(F)F)c1	none
Cc1cc(/C=C(\C#N)C(=O)NCc2ccco2)c(C)n1-c1cccnc1	Cycloheximide cs 38, Shiga inhibitor 72
CC(CN1CCOCC1)OC(=O)c1cccc(Cl)c1 (configuration not stated)	none
O=C(CSc1nc2ncccc2[nH]1)Nc1cc(F)ccc1F	none (no result: FBPA Giardia inh, Cycloheximide cs, LmPK inhibitor, RE007 growth inh, Shiga inhibitor)
CCN1C(=O)C(=O)N(CC(=O)c2cc(C)n(C3CC3)c2C)C1=O	none (no result: FBPA Giardia inh, Cycloheximide cs, LmPK inhibitor, Shiga inhibitor)
O=C(Nc1ccccc1)Nc1csc2ccccc12	Cycloheximide cs 51, Shiga inhibitor 148
Cc1ccc(S(=O)(=O)N2CCC(c3ccncc3)CC2)c(C)c1	none (no result: FBPA Giardia inh, Cycloheximide cs, LmPK inhibitor, RE007 growth inh, Shiga inhibitor)
O=C(Cc1ccc(Br)cc1)N1CCc2ccccc2C1	Cycloheximide cs 39.1 (no result: Shiga inhibitor)
COC(=O)[C@@H]1OC(c2ccccc2)O[C@H]1C(=O)OC	none (no result: LmPK inhibitor, TbPYK inhibitor, RE007 growth inh)
COc1ccc(OC)c(NC(=O)CSc2nc3nc(C)cc(C)n3n2)c1	none (no result: FBPA Giardia inh, Cycloheximide cs, LmPK inhibitor, Shiga inhibitor)
CC(=O)Nc1cccc(NC(=O)Nc2cccc(F)c2)c1	none
Cc1ccc(-c2cc(C(=O)N3CCCC3)c3ccccc3n2)s1	Cycloheximide cs 20, Shiga inhibitor 52 (no result: FBPA Giardia inh)
CC(C)c1ccc(OCC(=O)N2CCCCCC2)c(Br)c1	Cycloheximide cs 25, Shiga inhibitor 80
NC(N)=NS(=O)(=O)c1ccc(N/C=C\C(=O)c2ccncc2)cc1	none
CCN(CC)c1ccc(NC(=O)COC(=O)/C=C/c2nc3ccccc3s2)cc1	Cycloheximide cs 14
CCOC(=O)c1ccc(NC(=O)CSCCC(=O)O)cc1	none
COc1cccc(OC)c1OCCCOc1cccc2cccnc12	Cycloheximide cs 21, Shiga inhibitor 127
Clc1ccc(OCCSc2ncccn2)cc1	Cycloheximide cs 55, Shiga inhibitor 117

Compound activity from PubChem.
